The list is not random: actives were taken first. Their share in the collection is about 5%.
CHT allo act = allosterically activates the human high affinity choline transporter | CHT-expressing cells, membrane potential dye, choline EC20; stronger effect = higher value; LV-AA mutant CHT in HEK293 cells | B-score at 10 µM | 310,000 compounds, 0.49% hits;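 active = initial fluorescence not abnormally high and integrated response B-score, plate-corrected, over 3 SD above library mean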
ALR H2O2 inh = blocks human ALR sulfhydryl oxidase activity; P55789; purified ALR, DTT oxidation, H2O2 HRP-luminol luminescence; inhibition, % (test concentration not listed); 290,000 compounds, 3.8% hits; AID 485317;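 active = mean replicate inhibition above about 79%, with every replicate also reaching it, limit read from the data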
PREPL inhibitor = inhibits the human prolyl oligopeptidase-like enzyme | Q4J6C6 | recombinant PREPL, fluorescence polarization activity-based probe | inhibition, % at 5.96 µM | 320,000 compounds, 0.68% hits | AID 2751; in the data active = inhibition above about 43%;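 note: 0% = enzyme with DMSO and 100% = wells lacking enzyme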
Target sequence (Q4J6C6 whole entry, looked up): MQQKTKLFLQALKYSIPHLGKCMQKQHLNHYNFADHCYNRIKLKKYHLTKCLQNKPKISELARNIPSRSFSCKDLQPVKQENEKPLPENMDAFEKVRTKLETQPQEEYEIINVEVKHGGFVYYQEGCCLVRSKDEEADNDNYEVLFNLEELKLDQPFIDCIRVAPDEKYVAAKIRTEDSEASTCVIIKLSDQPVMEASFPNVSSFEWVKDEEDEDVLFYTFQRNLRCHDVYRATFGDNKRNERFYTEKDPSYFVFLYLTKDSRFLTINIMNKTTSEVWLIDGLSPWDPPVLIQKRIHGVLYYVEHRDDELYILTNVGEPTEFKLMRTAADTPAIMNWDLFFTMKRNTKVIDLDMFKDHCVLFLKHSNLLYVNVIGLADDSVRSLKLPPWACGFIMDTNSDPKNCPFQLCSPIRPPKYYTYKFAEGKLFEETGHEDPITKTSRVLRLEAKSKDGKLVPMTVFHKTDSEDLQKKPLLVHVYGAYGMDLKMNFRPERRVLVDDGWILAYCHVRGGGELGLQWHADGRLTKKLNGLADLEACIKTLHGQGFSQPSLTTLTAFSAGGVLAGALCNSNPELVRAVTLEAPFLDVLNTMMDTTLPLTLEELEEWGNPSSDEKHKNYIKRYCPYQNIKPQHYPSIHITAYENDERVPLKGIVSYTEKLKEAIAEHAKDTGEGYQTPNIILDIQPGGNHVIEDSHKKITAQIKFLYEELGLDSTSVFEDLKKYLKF
CHT block = human CHT choline transport inhibition; Q9GZV3; CHT-expressing cells, membrane potential dye, choline response; stronger effect = lower value; B-score at 10 µM; 310,000 compounds, 0.86% hits;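 active = B-score over 3 SD under the library average, and starting fluorescence ratio not unusually high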;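 note: choline stimulus applied at its EC90 after an EC20 pre-addition; B-score computed on integrated fluorescence ratio after choline addition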
AI-2 QS modul = Vibrio harveyi AI-2 quorum sensing modulation; Vibrio harveyi JMH597 AI-2 luminescence/OD600 ratio, 9 h; stronger effect = lower value; strain lacks LuxN and CqsS sensors; 0 = neutral-control median; activity change, % at 7.5 µM; 300,000 compounds, 0.4% hits; AID 2094; in the data active = activity change below about -75%, passing the limit was not always enough;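 note: luminescence divided by OD600 gain over 9 h not by final OD600 alone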
CHT act confirm = confirmation of human choline transporter (CHT) activators. shares compounds with CHT allo act. CHT-expressing cells, membrane potential dye fluorescence (FDSS); % of choline EC20–EC90 response window; HEK293 expressing CHT LV-AA mutant; choline added at its EC20. activation, % at 10 µM. 2,500 compounds, 91% hits. AID 504833;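 active = primary screen active, with duplicate mean activation above negative control mean plus 3 SD, cut at about 11% in these data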
HEK293 MP dye = CHT activator counter-screen hit in parental HEK293 cells | membrane potential dye fluorescence (FDSS); measured after EC20 choline addition | AID 623908 | ratio readout change at 10 µM, hits read low | shares compounds with CHT allo act | 2,500 compounds, 62% hits;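 active = duplicate-averaged ratio beyond 3 SD from buffer wells, up or down, though filed actives are nearly all decreases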
* = called active by the depositor; i = inactive; . = no result shown.

SMILES | CHT allo act | ALR H2O2 inh | PREPL inhibitor | CHT block | AI-2 QS modul | CHT act confirm | HEK293 MP dye
COCCNC(=O)/C(C#N)=C/c1c(N2CCN(C)CC2)nc2c(C)cccn2c1=O | 9.7* | -4 | 3 | i | 13 | 67* | -56*
CCC(CO)Oc1cc(NC(=O)c2ccc([N+](=O)[O-])cc2)c2ncn(C(C)C)c2c1 (stereo unspecified) | . | -4 | 19 | . | . | . | .
COc1ccc(S(=O)(=O)N/N=C/c2ccc(OCCN3CCOCC3)c(OC)c2)cc1 | i | 21 | -9 | i | 1 | . | .
O=C(NC1CCN(Cc2ccccc2)CC1)c1cc(-c2ccccn2)nc2ccccc12 | 7.8* | -8 | -25 | i | 20 | 48* | -59*
COc1ccc(C)cc1Nc1n[n+](-c2ccccc2)c(-c2ccc(NC(C)=O)cc2)s1 | i | -4 | 23 | i | 0 | . | .
c1csc(-c2nc3nc4ccccc4nc3n2Cc2ccc3c(c2)OCO3)c1 | 8.7* | -2 | 0 | i | . | 15* | i
Cc1ccc(-c2cc[n+](Cc3ccccc3)cc2)cc1 | 6.7* | -3 | -14 | i | 17 | 58* | -42*
COc1ccc(C(CCNCc2ccc(OC(C)C)cc2)c2ccccc2OC)cc1 (stereo unspecified) | 6.7* | -5 | 18 | i | 27 | 14* | i
COc1cccc(C(=O)Nc2ccc3nc(N4CCOCC4)cc(C)c3c2)c1 | 6.8* | -10 | 20 | i | 36 | 42* | -43*
Nc1ccccc1-c1nnc2n1CCCCC2 | i | 3 | 5 | i | 7 | . | .
CSc1nsc(SCC(=O)Nc2ccc(NC(C)=O)cc2)n1 | i | 7 | -3 | i | 41 | . | .
COc1cccc(CC(=O)OCC(=O)NC(C)c2ccc(F)cc2)c1 (stereo unspecified) | . | -9 | 0 | . | . | . | .
Cc1cccc(Oc2ncc(-c3ccc(Cl)cc3)cn2)c1 | i | -14 | 14 | i | 15 | . | .
COc1ccccc1CN(C)C(=O)c1ccc(COc2ccccc2)cc1 | i | -25 | 12 | i | 20 | . | .
COc1ccc(Cn2c(-c3ccc(C)cc3)c[n+]3ccccc23)cc1 | 11* | -2 | 2 | i | 9 | 62* | -51*
COc1ccc(Nc2nccc3c2ncn3C)cc1 | i | 50 | -2 | i | 16 | 61* | -56*
OC(C#CCCN1CCCCC1)(c1ccccc1)C1CCCCC1 (stereo unspecified) | 7.5* | -7 | -2 | i | 30 | 18* | i
COc1ccc2c(c1)SCC/C2=C\CN1C(=O)CCC1=O | i | -14 | -3 | i | 22 | . | .
CN(C)c1ccc(NC(=O)CSc2nnc(-c3ccco3)c(-c3ccco3)n2)cc1 | i | . | 7 | i | 26 | . | .
COc1ccc2nc(-c3cccc(N)c3)[nH]c2c1 | i | . | 12 | i | 4 | . | .
COc1ccc(NC(=O)c2c(F)cccc2Cl)cc1S(=O)(=O)N1CCOCC1 | . | . | 1 | . | . | . | .
COc1ccc(N(CC(=O)NC2CCCCC2)C(=O)CCCC(=O)Nc2ccccn2)cc1 | i | . | 2 | i | 40 | . | .
Cc1cc(C)n2nc(C(=O)Nc3ccc4c(c3)OCCO4)nc2n1 | . | -7 | 7 | . | . | . | .
Cc1c(CCOC(=O)c2cc([N+](=O)[O-])cc([N+](=O)[O-])c2)sc[n+]1CCCCS(=O)(=O)[O-] | i | -30 | 0 | i | 0 | 12* | -21*
COCCCNC(=O)CCc1nnc2ccc(N3CCC(C)CC3)nn12 | i | 3 | 3 | i | 21 | . | .
O=C(COC(=O)Cc1ccc(S(=O)(=O)N2CCOCC2)s1)Nc1ccccc1 | . | -2 | 4 | . | . | . | .
O=C(CCCN1CCC(O)(c2ccc(Br)cc2)CC1)c1ccc(F)cc1 | i | -4 | 5 | i | . | 60* | i
C=CCn1c(SC(C)C(=O)NCCC2=CCCCC2)nc2ccccc2c1=O (stereo unspecified) | i | -20 | -4 | i | 21 | 27* | i
CC/C(=C/c1sc2ccc(C)cc2[n+]1CCCS(=O)(=O)[O-])SC | 6.8* | 9 | -9 | i | 26 | 48* | i
